Experimental data published in PubChem BioAssay AID652257 (The Scripps Research Institute Molecular Screening Center, 2013).
Hit rate of the full screen: of about 370,000 compounds, about 4,800 (1.3%) were called active. Many of the other results were omitted from the sample, so actives are more common in it than they were. Values without a mark were called inactive.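 Rule for the calls: active = inhibition above about 21% made by adding two undisclosed values (limit read from the data); inactive = the rest.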

What follows are compounds tested against Protein arginine N-methyltransferase 1 (Homo sapiens) (UniProt Q99873) (assay: PRMT1 methyltransferase inhibitors, primary screen, biochemical, fluorescence polarization (AID 652257)). Settings: recombinant PRMT1, activity-based probe fluorescence polarization; at 2.79 µM; stronger effect = higher value.
Sequence of Protein arginine N-methyltransferase 1 (Homo sapiens) (Q99873 whole entry, looked up): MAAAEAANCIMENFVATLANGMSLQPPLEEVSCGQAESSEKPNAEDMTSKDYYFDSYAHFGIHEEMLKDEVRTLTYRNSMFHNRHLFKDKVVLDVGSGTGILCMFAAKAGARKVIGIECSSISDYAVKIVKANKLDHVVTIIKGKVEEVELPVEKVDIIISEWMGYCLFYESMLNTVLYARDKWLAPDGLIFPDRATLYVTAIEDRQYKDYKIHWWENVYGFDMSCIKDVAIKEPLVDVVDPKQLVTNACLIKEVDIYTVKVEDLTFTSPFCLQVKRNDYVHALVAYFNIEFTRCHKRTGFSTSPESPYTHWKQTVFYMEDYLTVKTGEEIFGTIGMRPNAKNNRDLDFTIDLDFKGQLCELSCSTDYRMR

Row | SMILES | inhibition
1 | CC1Cc2ccccc2N1CC(=O)Nc1ccc(S(N)(=O)=O)cc1 (stereo not drawn) | -0.96%
2 | CCCNC(=O)NCc1ccc(N2CCCC2=O)cc1 | 0.33%
3 | CSc1ccccc1NC(=O)CN(C)CC(=O)Nc1ccc(Cl)cc1[N+](=O)[O-] | -1.57%
4 | Cc1nc2ccc(C(=O)N3CCN(C(=O)C(C)(C)C)CC3)cc2n1C1CCCC1 | -5.06%
5 | Cc1cc(NC(=O)CCN2CCN(Cc3ccccc3)CC2)ccc1Br | 0.6%
6 | CCOC(=O)c1c(N=CN(C)C)c(C#N)c2n1CCCC2 | -2.76%
7 | O=C(c1cccc(C(F)(F)F)c1)N1CC[C@H]2[C@H](CCCN2Cc2cc(F)cc(F)c2)C1 | -3.31%
8 | COc1cccc(N2C(=O)CC(N3CCc4ccccc4C3)C2=O)c1 (stereo not drawn) | 4.88%
9 | Cc1cc(NC(=O)C(C)SCC(=O)Nc2ccccc2N2CCCCC2)no1 (stereo not drawn) | -2.38%
10 | COCCN1C(=O)C(=O)/C(=C(/O)c2ccc(S(=O)(=O)N3CCCCC3)cc2)C1c1ccc(OC)c(OC)c1 (stereo not drawn) | -2.03%
11 | CC(=O)Nc1cccc(-c2cc(NC=O)c3ncc(-c4ccc(F)c(Cl)c4)n3c2)c1 | 2.68%
12 | CCOc1ccc(C(=O)CCN2CCOCC2)cc1 | 21.4% (active)
13 | O=C(CSc1nnc(-c2ccccc2)n1Cc1ccco1)Nc1ccccc1-c1ccccc1 | 12.6%
14 | COc1cc2c(cc1OC)C(c1ccccc1Br)NC(=O)C2 (stereo not drawn) | 4.47%
15 | CCn1c(C(O)c2cc(OC)ccc2OC)nc2ccccc21 (stereo not drawn) | -3.51%
16 | Clc1ccc(C2=CSC3=Nc4cccc5cccc(c45)N23)cc1 | 22.6% (active)
17 | O=[N+]([O-])/C=C/c1ccc2c(ccn2Cc2ccccc2)c1 | 24.4% (active)
18 | CCOC(=O)N1CCN(C(c2cccnc2)c2ccc3cccnc3c2O)CC1 (stereo not drawn) | 26.1% (active)
19 | O=C(NCCN1C(=O)S/C(=C\c2cccnc2)C1=O)c1ccc(S(=O)(=O)N2CCCC2)cc1 | 4.69%
20 | Cc1ccc(/C=C(\C#N)C(=O)Nc2cccc3ncccc23)o1 | 24.4% (active)
21 | O=C(CSc1nc2ccccc2s1)NN=Cc1ccc(O)cc1O | -0.64%
22 | COC(=O)c1ccc(Cc2ccccc2)o1 | -1.95%

Row | SMILES | inhibition
23 | Brc1ccccc1C1N=C(c2ccccc2)NO1 (stereo not drawn) | 3.27%
24 | COC(=O)[C@]1(Cc2ccccc2)NC=C(C(=O)c2ccccc2)[C@@H]1c1cccc(OC)c1 | 2.58%
25 | Nc1ccc2nc3c(=O)[nH]c(=S)[nH]c3nc2c1 | 129% (active)
26 | CC(=O)Oc1ccc(C(C)=O)c2c1OCCO2 | -0.56%
27 | COC(=O)C[C@@H]1CC[C@@H]2[C@H](COc3ccc(NC(=O)c4cccc(F)c4)cc3C(=O)N2C)O1 | -3.84%
28 | CCC(=O)N1c2ccc(S(=O)(=O)NCc3ccco3)cc2CC1C (stereo not drawn) | 4.05%
29 | COC(=O)c1cc(NS(=O)(=O)c2ccc3c(c2)c(=O)n(C)c(=O)n3C)cc(C(=O)OC)c1 | 3.19%
30 | O=C(CCCCCN1C(=O)C2C3C=CC(C3)C2C1=O)Nc1ccccn1 (stereo not drawn) | -1.78%
31 | CN(C)C(CNC(=O)c1cccc(S(=O)(=O)N2CCc3ccccc3C2)c1)c1ccccc1 (stereo not drawn) | 2.65%
32 | O=C(Cn1c(N2CCN(C/C=C/c3ccccc3)CC2)nc2ccccc21)c1ccccc1 | 0.25%
33 | C#CCCN([C@H](C(=O)OC)C(C)C)S(=O)(=O)c1ccc(F)cc1Br | 1.71%
34 | O=C(c1c[nH]c2ccccc12)N1CCC(Oc2cccnc2)CC1 | -5.2%
35 | COc1ccc(C(=O)Nc2c(Cl)cc(Cl)cc2C(=O)N2CCC(C)CC2)cc1 | 1.04%
36 | CCn1c(C)c(C)c2cc(C(=O)N3CCN(c4cccc(C)c4C)CC3)ccc21 | 2.44%
37 | Cc1cccc(CCNC(=O)Cn2ncc3c([nH]c4ccc(C)cc43)c2=O)c1 | -0.97%
38 | O=C(CN1CCCc2ccccc21)NCc1ccc(F)cc1 | -5.39%
39 | CN(CC(=O)NC1CCCC1)S(=O)(=O)c1cnc[nH]1 | -5.5%
40 | O=S(=O)(NC1CC1)c1ccc(F)c(F)c1 | 0.17%
41 | CCc1n[nH]c(=S)n1/N=C/c1c[nH]c2ccc(Br)cc12 | 29.8% (active)
42 | O=C(NC1CCCC1)C1CSCCS(=O)(=O)N1Cc1ccccc1 (stereo not drawn) | -0.44%
43 | Cc1cc(C)cc(C(=O)N2CCN=C2SCc2ccc([N+](=O)[O-])cc2)c1 | -6.78%
44 | CCNC(=O)CC1C(=O)N(c2ccc(F)cc2)C(=O)N1CCc1sccc1C (stereo not drawn) | -2.07%

Row | SMILES | inhibition
45 | N#CCOc1ccc(C2=NO[C@@H]3[C@@H]4C[C@@H]([C@H]5C(=O)N(c6ccc7c(c6)OCO7)C(=O)[C@@H]45)[C@H]23)cc1 | -0.79%
46 | COc1ccc(C(C)NC(=S)NC2CCCCC2)cc1OC (stereo not drawn) | -2.42%
47 | CC(C)CNC(=O)OCc1cn(Cc2ccc(F)cc2)nn1 | -6.07%
48 | CCCCOCCCNC(=O)C[C@H]1C[C@@]2(C(=O)OC)C(=C[C@H](COCc3ccccc3)O[C@@H]2C)N(Cc2cccc3ccccc23)C1=O | -1.04%
49 | NC(=O)c1sc2nc3c(c(-c4ccccc4)c2c1N)CCC3 | 21.5% (active)
50 | COc1ccc(Cl)cc1NS(=O)(=O)c1cccc(C(=O)NC2CCC(O)CC2)c1 (stereo not drawn) | -6.68%
51 | CN1c2ccc(C=O)c3c(C=O)ccc(c23)N(C)C1(C)C | 68.8% (active)
52 | O=C(CCSc1ccccc1)NCCSc1ccccn1 | -0.03%
53 | Cc1c(NS(=O)(=O)c2cccc(C(=O)Nc3ccc(SC(F)F)cc3)c2)c(=O)n(-c2ccccc2)n1C | 21.1% (active)
54 | COCCn1c(SCC(=O)Nc2cc(Cl)ccc2OC)nc2c(c1=O)SC(C)C2 (stereo not drawn) | -2%
55 | O=S(=O)(c1ccc2c(c1)OCCO2)N1CCc2ccccc21 | -3.53%
56 | O=S(=O)(c1ccc2c(c1)OCCCO2)N1CCN(S(=O)(=O)c2c(F)cccc2F)CC1 | -4.09%
57 | NC(=S)NN=Cc1ccc(OC(=O)COc2cc(Cl)c(Cl)cc2Cl)cn1 | 47.2% (active)
58 | COc1ccccc1-c1c(C#N)c(N)nc2c1CCC2 | -2.76%
59 | CC(NC(=O)CSc1nc2c(cc1C#N)CN(C)CC2)c1ccccc1 (stereo not drawn) | 37.7% (active)
60 | CCOc1ccc(CCNC(=O)COC(=O)C2CCN(c3ccc(C(F)(F)F)cn3)CC2)cc1OCC | -0.97%
61 | Clc1ccc(-n2c(SC/C=C/c3ccccc3)nnc2-c2ccco2)cc1 | 2.59%
62 | CCCCC(=O)NC(c1ccc(OC)c(OC)c1)c1ccc2cccnc2c1O (stereo not drawn) | -1.04%
63 | CCN1/C(=C\c2ccc3ccccc3[n+]2CC)Sc2cc(C)ccc21 | -5.01%
64 | O=S(=O)(c1ccc(SCc2ccc(Br)cc2)nc1)N1CCOCC1 | 0.76%
65 | Cc1cc2nc(-c3ccc(F)cc3)c(Cc3ccsc3)n2c(C)c1Br | 1.03%
66 | CCCNC(=O)Nc1ccc2c(c1)C(=O)N(C)[C@H]1CC[C@H](CC(=O)NCC3CCCCC3)O[C@@H]1CO2 | 1.64%

Row | SMILES | inhibition
67 | C#CCN([C@@H](C)C(=O)OCC)S(=O)(=O)c1ccc(Br)cc1F | -2.15%
68 | CN(CCc1ccccc1)C(=O)Cn1nc(-c2ccccc2)ccc1=O | -1.41%
69 | CCOC(=O)[C@]12CCCC3=C1N(CCC3)C(=O)[C@@H](CC(=O)NCc1cccs1)C2 | 1.5%
70 | CC(NCCc1ccc(S(N)(=O)=O)cc1)C(=O)NCc1ccccc1 (stereo not drawn) | -3.01%
71 | CCNC(=O)COc1cc(C)c(Br)c(C)c1 | -2.57%
72 | Cc1cc(C)cc(NC(=O)N2CCC(N(C)CCC(C)C)CC2)c1 | -0.26%
73 | CN(C)c1ccc(Nc2c3c4c(cccc4n(C)c2=O)C(=O)c2ccccc2-3)cc1 | 56.4% (active)
74 | Cc1cc(C)c(S(=O)(=O)NN=C2c3ccccc3[C@H]3Cc4csc[n+]4[C@@H]23)c(C)c1 | 52.5% (active)
75 | COC(=O)[C@]12C[C@H](CC(=O)N3CCN(C(=O)C4CC4)CC3)C(=O)N(CCC3=CCCCC3)C1=C[C@H](C(C)C)O[C@@H]2C1CC1 | 1.61%
76 | CC(C)(C)C1C/C(=C/c2ccco2)C(=O)/C(=C/c2ccco2)C1 (stereo not drawn) | 24.6% (active)
77 | Cc1nn(C)cc1N1C(=O)c2cccc3c(N)ccc(c23)C1=O | 165% (active)
78 | CC(=O)c1cc(-c2ccc3ccccc3c2)c(=O)n2c1CCC2 | 0.08%
79 | COC(=O)[C@]12C[C@H](CC(=O)NCc3cccs3)C(=O)N(CCc3ccc(OC)c(OC)c3)C1=C[C@H](C(C)C)O[C@@H]2C1CC1 | -1.28%
80 | COc1ccc(S[C@]2(C(=O)N(C)C)CC(=O)N(c3ccc(OC)cc3)[C@@H]2c2ccc(OC)cc2)cc1 | -1.57%
81 | OCCN1CCN(C(=S)c2ccc(-c3ccccc3)cc2)CC1 | 32% (active)
82 | COc1ccc(CN2CCN(Cc3cn(C)nc3-c3ccccc3)CC2CCO)c(C)c1C (stereo not drawn) | 0.32%
83 | Oc1ccc(/C=C/c2c(F)cccc2F)c2cccnc12 | -1.47%
84 | CCOc1ccc(N(CC(=O)NCCc2ccc(F)cc2)S(=O)(=O)c2ccccc2)cc1 | 1.75%
85 | CC1(C(=O)NCc2ccc3c(c2)OCO3)CCN1CCc1ccccc1 (stereo not drawn) | -4.72%
86 | COc1ccccc1-n1ccnc(SCC(=O)NC2CCCCC2)c1=O | 1.07%
87 | CCOC(=O)[C@]12CCCC=C1N(CCCOC)C(=O)[C@@H]2CC(=O)N1CCOCC1 | -11.2%
88 | O=C(CCN1CCc2ccccc2C(O)(c2ccccc2)C1)c1ccc2c(c1)OCCO2 (stereo not drawn) | 51.5% (active)
